Source: PubChem BioAssay AID1159580 (chemical genetic matrix, 2015)
Among all 5,500 compounds or so, about 2,000 (36%) were called active. About 18% were inconclusive and are not listed. No stated cut-off is given here; in the data, active means normalized growth mostly below about 0.91 (no sharp cut-off); inconclusive means no clear call, values can overlap the other calls; inactive means mostly above about 0.92. This is one part of the list.

Test: chemical genetic growth profiling, strain panel (AID 1159580);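 further: tested at 20 µM; growth read once vehicle control cultures reached saturation at 30 °C; 1 = growth at the plate median or of vehicle wells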
Conditions: S. cerevisiae deletion strains, growth OD

Measured: normalized growth

CC1=C(/C=C/C(C)=C/C=C/C(C)=C/C=C/C=C(C)/C=C/C=C(C)/C=C/C(=O)[C@]2(C)C[C@@H](O)CC2(C)C)C(C)(C)C[C@H](O)C1
active: locus YNL248C, strain rpa49, stronger effect = lower value 1.12 [resistant]
inactive: locus YAL021C, strain ccr4, stronger effect = lower value 1.05 | locus YAL026C, strain drs2, stronger effect = lower value 1.06 | locus YAL030W, strain snc1, stronger effect = lower value 1.01 | locus YBL061C, strain skt5, stronger effect = lower value 1.03 | locus YBR009C, strain hhf1, stronger effect = lower value 0.996 | locus YBR023C, strain chs3, stronger effect = lower value 1.03 | locus YBR171W, strain sec66, stronger effect = lower value 1.03 | locus YBR231C, strain swc5, stronger effect = lower value 0.995 | locus YBR279W, strain paf1, stronger effect = lower value 1.05 | locus YCL011C, strain gbp2, stronger effect = lower value 1.01 | locus YCL016C, strain dcc1, stronger effect = lower value 1.02 | locus YCL069W, strain vba3, stronger effect = lower value 1.04 | locus YCR088W, strain abp1, stronger effect = lower value 1.02 | locus YDL005C, strain med2, stronger effect = lower value 1.03 | locus YDL040C, strain nat1, stronger effect = lower value 1.02 | locus YDR001C, strain nth1, stronger effect = lower value 1.02 | locus YDR069C, strain doa4, stronger effect = lower value 1.05 | locus YDR137W, strain rgp1, stronger effect = lower value 1.05 | locus YDR159W, strain sac3, stronger effect = lower value 0.98 | locus YDR195W, strain ref2 0.978 | locus YDR297W, strain sur2, stronger effect = lower value 1.02 | locus YDR334W, strain swr1, stronger effect = lower value 1.02 | locus YDR335W, strain msn5, stronger effect = lower value 1.03 | locus YDR392W, strain spt3, stronger effect = lower value 0.984 | locus YEL003W, strain gim4, stronger effect = lower value 0.997 | locus YEL037C, strain rad23, stronger effect = lower value 1.02 | locus YEL061C, strain CIN8 (second series), stronger effect = lower value 1.04 | locus YER015W, strain faa2, stronger effect = lower value 1.04 | locus YER016W, strain bim1, stronger effect = lower value 1.03 | locus YER111C, strain swi4, stronger effect = lower value 1.03 | locus YER155C, strain BEM2 (second series), stronger effect = lower value 1.03 | locus YFR010W, strain ubp6, stronger effect = lower value 1.02 | locus YGL167C, strain pmr1, stronger effect = lower value 1.03 | locus YGL173C, strain kem1, stronger effect = lower value 1 | locus YGL227W, strain vid30, stronger effect = lower value 1.02 | locus YGL240W, strain doc1, stronger effect = lower value 0.968 | locus YGL253W, strain hxk2, stronger effect = lower value 1.03 | locus YHR013C, strain ard1, stronger effect = lower value 1.03 | locus YHR027C, strain rpn1, stronger effect = lower value 1 | locus YHR030C, strain SLT2, stronger effect = lower value 0.991 | locus YHR079C, strain IRE1, stronger effect = lower value 0.987 | locus YHR142W, strain chs7, stronger effect = lower value 1.06 | locus YJL092W, strain hpr5, stronger effect = lower value 1.02 | locus YJL095W, strain BCK1 (second series), stronger effect = lower value 1.02 | locus YJL095W, strain BCK1, stronger effect = lower value 1.01 | locus YJL115W, strain asf1, stronger effect = lower value 1.02 | locus YJL129C, strain trk1, stronger effect = lower value 1.05 | locus YJL154C, strain vps35, stronger effect = lower value 1.01 | locus YJL164C, strain tpk1, stronger effect = lower value 1.02 | locus YJL166W, strain qcr8, stronger effect = lower value 1.04 | locus YJR066W, strain TOR1, stronger effect = lower value 0.942 | locus YKL160W, strain elf1, stronger effect = lower value 1.02 | locus YKR026C, strain gcn3, stronger effect = lower value 1.04 | locus YKR091W, strain srl3, stronger effect = lower value 1.01 | locus YLL001W, strain dnm1, stronger effect = lower value 1 | locus YLL026W, stronger effect = lower value 1.02 | locus YLL041C, strain sdh2, stronger effect = lower value 1.03 | locus YLR027C, strain aat2, stronger effect = lower value 1.02 | locus YLR113W, strain HOG1, stronger effect = lower value 0.991 | locus YLR221C, strain rsa3, stronger effect = lower value 1 | locus YLR258W, strain gsy2, stronger effect = lower value 1.02 | locus YLR262C, strain YPT6 (second series), stronger effect = lower value 1.02 | locus YLR320W, strain mms22, stronger effect = lower value 0.981 | locus YLR342W, strain FKS1, stronger effect = lower value 1.04 | locus YLR357W, strain rsc2, stronger effect = lower value 1.06 | locus YLR370C, strain arc18, stronger effect = lower value 1.02 | locus YLR384C, strain iki3, stronger effect = lower value 1.01 | locus YML120C, strain ndi1, stronger effect = lower value 0.986 | locus YMR058W, strain fet3, stronger effect = lower value 1.05 | locus YMR125W, strain sto1, stronger effect = lower value 1.02 | locus YMR129W, stronger effect = lower value 1.02 | locus YMR205C, strain PFK2, stronger effect = lower value 0.995 | locus YMR231W, strain pep5, stronger effect = lower value 1.04 | locus YNL071W, strain lat1, stronger effect = lower value 1.03 | locus YNL183C, strain NPR1, stronger effect = lower value 0.944 | locus YNL209W, strain ssb2, stronger effect = lower value 1.02 | locus YNL322C, strain KRE1 (second series), stronger effect = lower value 1.03 | locus YNR049C, strain mso1, stronger effect = lower value 1.01 | locus YOR001W, strain rrp6, stronger effect = lower value 1.01 | locus YOR070C, strain gyp1, stronger effect = lower value 1.02 | locus YOR080W, strain dia2, stronger effect = lower value 1.03 | locus YOR083W, strain WHI5, stronger effect = lower value 0.993 | locus YOR106W, strain vam3, stronger effect = lower value 1.05 | locus YOR231W, strain MKK1, stronger effect = lower value 1.01 | locus YOR265W, strain rbl2, stronger effect = lower value 1.02 | locus YOR270C, strain vph1, stronger effect = lower value 1.16 | locus YOR290C, strain snf2, stronger effect = lower value 1.04 | locus YPL051W, strain arl3, stronger effect = lower value 1.06 | locus YPL078C, strain atp4, stronger effect = lower value 1.05 | locus YPL106C, strain sse1, stronger effect = lower value 1.05 | locus YPL240C, strain hsp82, stronger effect = lower value 1.01 | locus YPL256C, strain CLN2, stronger effect = lower value 0.995
